In PubChem BioAssay AID565 (University of Pittsburgh Molecular Library Screening Center, 2006):
About 1,200 (1.8%) of roughly 65,000 compounds were called active. No stated cut-off is given here; in the data, active means inhibition above about 50%; inactive means the rest. The entries come from a sample that favours actives as a whole.

Each molecule was assayed against Gag-Pol polyprotein (Human immunodeficiency virus type 1 group M subtype B (isolate HXB2)) (UniProt P04585) (assay: blockers of HIV-1 RNase H RNA/DNA cleavage – biochemical, fluorescence, primary screen (AID 565)). Conditions: RT-RNase H RNA/DNA duplex cleavage, at 10 µM, active compounds read high.

Row | SMILES | inhibition
1 | O=C(Nc1ccc(-c2nnc(-c3ccccc3)o2)cc1)c1ccc(Br)o1 | -4.57% (inactive)
2 | COC(=O)c1sc(=S)n(-c2ccccc2)c1N | 88.6% (active)
3 | COc1ccc(N2CCN(CCNC(=O)c3nnc(Cc4c(F)cccc4Cl)o3)CC2)cc1 | 4.44% (inactive)
4 | O=C(COc1ccc(S(=O)(=O)NCCc2ccccc2)cc1)N1CCCC1 | -8.41% (inactive)
5 | Fc1ccc(-c2ccc(-c3nn4c(-c5ccco5)nnc4s3)o2)cc1 | 65.8% (active)
6 | CCOC(=O)c1sc(=S)n(-c2cccc(OC)c2)c1N | 65.1% (active)
7 | CCOC(=O)Cn1c(SC)nc2sc3c(c2c1=O)CC(C)(C)OC3 | -12.4% (inactive)
8 | COC(=O)C(C)Sc1nc2c(c(=O)n(C)c(=O)n2C)n1Cc1cccc(C)c1 (stereo not drawn) | 8.94% (inactive)
9 | COc1ccc(N2CCN(C(=O)CSc3nnc4ncccn34)CC2)cc1 | 2.76% (inactive)
10 | COc1ccc(N2CCN(CCNC(=O)CCN3C(=O)COc4ccccc43)CC2)cc1 | 7.09% (inactive)
11 | Cc1ccc(S(=O)(=O)C2(S(=O)(=O)c3ccc(C)cc3)CCCC2)cc1 | -7.65% (inactive)
12 | N#CCSc1nc2ccccc2c(=O)n1-c1ccccc1 | -15% (inactive)
13 | CC(C)CC(=O)N=C1SC2CS(=O)(=O)CC2N1CCc1ccccc1 (stereo not drawn) | -0.09% (inactive)
14 | COc1ccc(NC(=O)c2ccc(OC)cc2)cc1 | 2.87% (inactive)
15 | COc1cc(C2C(C(=O)c3ccc(C)o3)=C(O)C(=O)N2Cc2cccnc2)ccc1O (stereo not drawn) | 5.97% (inactive)
16 | CC(C)CCNC(=O)C1CCCN(S(=O)(=O)c2ccc(F)cc2)C1 (stereo not drawn) | -4.63% (inactive)
17 | COC(=O)Nc1nc2ccc(Sc3ccccc3)cc2[nH]1 | 82.8% (active)
18 | Cc1cccc(-n2c(C)nc3cc(C(=O)N4CCC5(CC4)OCCO5)ccc32)c1 | 3.01% (inactive)
19 | Cc1ccc(Nc2nc(CSc3nnnn3-c3ccccc3)cc(=O)[nH]2)cc1 | 2.45% (inactive)
20 | CCCCCOC(=O)NCCOC(=O)Nc1ccc(C(=O)OCC)cc1 | -14% (inactive)
21 | Cc1ccc(S(=O)(=O)Cn2nnnc2CN2CCN(Cc3ccc4c(c3)OCO4)CC2)cc1 | 1.61% (inactive)

Row | SMILES | inhibition
22 | COc1nc(OC)nc(N(C)CCO)n1 | -8.92% (inactive)
23 | CN(C)Cc1c(O)ccc2occ(C(O)c3ccccc3)c12 (stereo not drawn) | 2.07% (inactive)
24 | CCn1cc(NC(=O)Nc2ccc(OC)c(OC)c2)c(C(N)=O)n1 | 9.07% (inactive)
25 | CCc1nnc(NC(=O)CSc2nnc(Cc3ccccc3)n2-c2ccc(OC)cc2)s1 | 10.7% (inactive)
26 | CC(Sc1nncn1C)C(=O)Nc1ccccc1-c1ccccc1 (stereo not drawn) | -1.62% (inactive)
27 | N#Cc1cccc(CSc2nnc(CCCO)n2-c2ccccc2)c1 | -5.32% (inactive)
28 | CC1CCCN(C(=O)Cn2c(=O)oc3ccccc32)C1 (stereo not drawn) | 7.78% (inactive)
29 | COc1c(C)cccc1C(=O)Nc1cc(Cl)ccc1N1CCOCC1 | -7.75% (inactive)
30 | CC(=O)Nc1nonc1-c1nc2ccccc2n1Cc1ccccn1 | -10.2% (inactive)
31 | COc1ccc(Cc2nnc(NS(=O)(=O)Cc3ccccc3)s2)cc1 | 1.94% (inactive)
32 | CN1CCN(c2nc3c(c(=O)[nH]c(=O)n3C)n2Cc2cccc3ccccc23)CC1 | -0.99% (inactive)
33 | Nc1cc(=O)nc(SCc2ccccc2)n1Cc1ccco1 | -80.9% (inactive)
34 | CCn1c(=N)c(C(=O)NCCCOC)cc2c(=O)n3cccc(C)c3nc21 | -13.1% (inactive)
35 | CCOc1cc(NC(=O)c2ccco2)c(OCC)cc1NC(=O)COc1ccccc1 | 52.4% (active)
36 | O=P(O)(CN1CCCCC1)CN1CCCCC1 | -5.45% (inactive)
37 | Fc1ccc(OCc2nn3c(Cn4nnc5ccccc54)nnc3s2)cc1 | 77.8% (active)
38 | NC(=O)Cn1c(=O)oc2ccccc21 | 96.3% (active)
39 | COCCNC(=O)COc1ccc(C)c(C)c1 | -5.41% (inactive)
40 | COc1ccc(C(=O)NC(=O)CSc2nnc(-c3ccco3)n2-c2ccccc2)cc1 | -5.53% (inactive)
41 | CCOC(=O)c1c(NC(=O)c2cccs2)sc(C)c1C | -2.71% (inactive)
42 | O=C(Nc1ccc2c(c1)OCCO2)C1CCCN(c2ncccn2)C1 (stereo not drawn) | 7.08% (inactive)

Row | SMILES | inhibition
43 | CCCSc1nc2c(c(=O)[nH]c(=O)n2C)n1CCc1ccccc1 | -11.9% (inactive)
44 | Cc1cnc(NC(=O)CSc2nnc(-c3ccc(Cl)cc3Cl)n2N)s1 | 70.1% (active)
45 | O=C(Nc1cc(N2CCOCC2)ncn1)NC1(C(F)(F)F)Oc2ccc(Cl)cc2O1 (stereo not drawn) | 62.3% (active)
46 | CCN(CC)P(=O)(/C(Cl)=C\Nc1c(C)n(C)n(-c2ccccc2)c1=O)N(CC)CC | -5.1% (inactive)
47 | Fc1ccccc1OCCSc1nc2ccccc2o1 | -31.7% (inactive)
48 | CCOc1ccccc1/C=c1\sc2nc(-c3ccco3)nn2c1=O | 33.7% (inactive)
49 | O=C(O)C1CCCN(S(=O)(=O)c2cccc3cccnc23)C1 (stereo not drawn) | -3.84% (inactive)
50 | O=C(CSC1=Nc2ccccc2C2=NC(c3ccccc3)C(=O)N12)NCC1CCCO1 (stereo not drawn) | 2.21% (inactive)
51 | CCN(C(=O)CSc1ncn[nH]1)c1cccc2ccccc12 | -10.7% (inactive)
52 | Cc1ccc(Cn2nnc3c(=O)n(CC(=O)N4CCCCC4)cnc32)cc1 | -6.24% (inactive)
53 | Cc1cc(C)c2c(n1)nn1c(-n3ccnc3)cc(C)nc21 | -11.4% (inactive)
54 | CCc1ccc2oc(-c3ccc(N)cc3)nc2c1 | -12.6% (inactive)
55 | Cc1cc(Nc2ccccc2)n(C(=O)c2ccc(N)cc2)n1 | -17.6% (inactive)
56 | COC(=O)c1cccc(NC(=O)CSc2nc(C)cc(=O)[nH]2)c1 | -4.06% (inactive)
57 | CCOC(=O)Cn1c(CN(Cc2ccccc2)Cc2ccccc2)nc2c1c(=O)[nH]c(=O)n2C | -4.21% (inactive)
58 | CCCCc1nc2ccccc2c(=O)n1NC(=O)c1c(O)c2cccc3c2n(c1=O)CC3 | 4.26% (inactive)
59 | O=C1NC(c2ccncc2)Nc2sc3c(c21)CCCC3 (stereo not drawn) | 12.9% (inactive)
60 | COc1cccc(-c2nnc(NC(=O)c3ccc(S(=O)(=O)N(CC(C)C)CC(C)C)cc3)o2)c1 | 65.7% (active)
61 | COC(=O)Nc1ccc(S(=O)(=O)N(C)CC(F)(F)C(F)F)cc1 | -4.49% (inactive)
62 | N#Cc1ccccc1-n1c(N)c(C(=O)N2CCCC2)sc1=S | 68% (active)
63 | CCCC(=O)N1CCc2[nH]c3ccccc3c2C1 | 51.2% (active)
